Source: PubChem (National Center for Advancing Translational Sciences (NCATS))
Hits are enriched below; roughly 21% of the tested compounds scored in any of these assays.
Sm TGR inh: inhibitors of Schistosoma mansoni thioredoxin glutathione reductase. Q962Y6. purified TGR, DTNB reduction, TNB absorbance 405 nm. Potency, µM (doses to about 114 µM), without a hit: at the highest dose activity change, negative = inhibition, most hits filed as inhibitors. 360,000 tested, 3% active. AID 485364; also: potency is read from the fitted curve at half-maximal effect; % is scaled to controls: 0 for no effect and ±100 for the full control effect; nearly all actives have a fitted effect of over 60% in size
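Kinetic colorimetric format: TGR-catalysed, NADPH-driven DTNB reduction monitored via TNB absorbance. Enzyme dispensed at 20 nM; compound exposure 15 min at room temperature before reaction start.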
Cycloheximide cs: counter-screen hit for Shiga toxin inhibitors, cycloheximide. max response, %. cell reporter, cycloheximide protein synthesis inhibition counterscreen. 300,000 tested, 12% active; in the data active = max response mostly above about 13%, no sharp cut-off; inactive = mostly below about 14%; also: read at 38.3 µM for the half of the compounds with a filed dose; 0% is about no effect
Pf growth 96h: P. falciparum growth inhibition at 96 hour, primary screen for plastid delayed-death inhibitors; P. falciparum luciferase reporter growth, 96 h; Potency, µM (top dose mostly 28.7 µM), for the others: top-dose activity change, negative = inhibition, usual class: inhibitors; 320,000 tested, 6.9% active; also: potency is read from the fitted curve at half-maximal effect; % is scaled to controls: 0 for no effect and ±100 for the full control effect
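Compounds incubated with erythrocytes infected by luciferase-expressing P. falciparum (2% hematocrit, 0.05% parasitemia final) for 96 hours, 37 C in 5% CO2. Growth inhibition scored as decreased luciferase luminescence.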
Shiga inhibitor: blocks Shiga toxin action in Vero cells | Vero cells, Shiga toxin protein synthesis inhibition reporter | inhibition, % at 38.7 µM | 290,000 tested, 9.2% active; in the data active = inhibition mostly above about 28%, no sharp cut-off; inactive = mostly below about 43%; also: 0% is about no effect
NS1 function inh: blocks influenza NS1 protein function; Potency, µM (doses to about 46.1 µM), inactives show at the highest dose activity, positive = more growth; 270,000 tested, 0.4% active; AID 2326; calls by dose curve; also: potency is read from the fitted curve at half-maximal effect; actives are rising curves; nearly all actives have a fitted effect of over 50% in size
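OD600 was taken as the measure of yeast growth restored by compound in an NS1-expressing S. cerevisiae strain. Cells had been washed out of glucose medium and diluted 1:100 into galactose -URA medium, pH 6.0.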
Pf growth 48h: inhibits P. falciparum growth in the first generation, 48 h; P. falciparum luciferase growth in erythrocytes, 48 h; AID 504832; Potency, µM (top dose mostly 28.7 µM), for the others: at the top dose activity change, negative = inhibition, actives largely listed as inhibitors; 310,000 tested, 5.9% active; also: potency is read from the fitted curve at half-maximal effect; % is scaled to controls: 0 for no effect and ±100 for the full control effect
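Parasite viability was followed by luminescence of a genomically integrated firefly luciferase. Cultures held 0.1% parasitemia at 2% hematocrit (final), incubated under 5% CO2 at 37 C.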
* = called active by the depositor; ? = inconclusive; nt = no result given. Unless noted, calls follow the shape of the dose curve; as a rule, active = well fitted curve in the direction sought with a large enough effect; inconclusive = small, poorly fitted or top-dose-only effect, or another doubt; inactive = no such curve, though single readings can be large; an effect the other way counts as inactive or inconclusive.

SMILES	Sm TGR inh	Cycloheximide cs	Pf growth 96h	Shiga inhibitor	NS1 function inh	Pf growth 48h
COc1ccc(-c2n[nH]c3c2C(c2ccccn2)N(C)C3=O)cc1 (centres undefined)	-3%	nt	nt	nt	nt	nt
CCc1nn(CC(=O)NCc2cccc(OC)c2OC)c(=O)c2cc3occc3n12	6%	nt	nt	nt	nt	nt
CCC(C(=O)NCc1ccco1)n1nc(C)c2c(C)n(-c3ccccc3)nc2c1=O (centres undefined)	7%	-8	15µM*	-6	17%	-14%
CCn1c(C)c(C(=O)c2ccccc2)c(C#N)c1C(=O)O	12%	21*	18%	25	-6%	21%
c1ccc(B2OC[C@@H]3OB(c4ccccc4)O[C@H]([C@@H]4COB(c5ccccc5)O4)[C@@H]3O2)cc1	nt	nt	nt	nt	5%	nt
Cc1ccc(C)c(-n2nnnc2SCC(=O)Nc2cccc(-c3nnc4n3CCCCC4)c2)c1	0%	14	?	54	-34%	9.3µM*
C#CCOCCOCCOCCNc1nc(N2CCN(C(=O)C(Cc3ccc(O)cc3)n3cc(C(N)C(C)CC)nn3)CC2)nc(N2CCN(C(=O)C(Cc3ccc(O)cc3)n3cc(C(N)C(C)CC)nn3)CC2)n1 (centres undefined)	-13%	-2	9.3µM*	-17	10%	9.3µM*
CCc1sc(C(=O)Nc2ccc(NC(C)=O)cc2)cc1C	-2%	8	-14%	27	-1%	28%
Cc1ccc(CSc2nnc(-c3cccnc3)o2)cc1	-11%	12	13%	-1	-53%	nt
Cc1c(C)c2ccc(OCC(=O)Nc3cccnc3)c(C)c2oc1=O	9%	26*	?	32	5%	49%
COc1ccccc1-c1ccc(=O)n(CC(=O)NC(C)(C)C)n1	0%	-2	7.4µM*	5	0%	46%
O=C(CN1CCCCC1)NN(Cc1ccccc1)c1ccccc1	5%	-1	?	-19	-14%	31%
O=C(NCCC1CCCCN1S(=O)(=O)c1ccccc1)C(=O)NCc1ccccc1 (centres undefined)	0%	nt	17µM*	nt	nt	-21%
Cc1cc(OCCOCCN2CCCC2)ccc1C(C)C	-9%	1	10µM*	-12	0%	?
O=C(Nc1nc(-c2ccccn2)cs1)c1ccc(-c2ccccc2F)o1	25µM*	nt	?	nt	nt	?
CCc1cccc(CC)c1NC(=O)CN1C2CCCC1CC(NC(=O)Nc1cccc(OC)c1)C2 (centres undefined)	9%	2	46%	-15	-7%	?
CCCCN1CC(=O)N2[C@H]3c4cc(Cl)ccc4OC[C@@H]3[C@H](C(=O)OCC)[C@]2(C)C1=O	-21%	nt	?	nt	nt	?
Cn1nc(C(C)(C)C)cc1NC(=O)Nc1cc(Cl)cc(Cl)c1	2%	-2	?	-4	-2%	?
CC[N+]1(CC)CC2CCC(C)(C1)C2(C)C (centres undefined)	35%	-4	-73%	-6	nt	-8%
Cc1ccc(CNC(=O)c2cc3sccc3n2Cc2ccc(Cl)cc2)cc1	2%	nt	nt	nt	nt	nt
COc1ccc(C(C(=O)NC(C)(C)C)N(Cc2ccc(C)cc2)C(=O)CCC(=O)Nc2cc(C)on2)cc1 (centres undefined)	nt	-6	14%	-2	-2%	9.3µM*
Cc1ccc(-n2nnnc2SCC(=O)N2CCc3ccccc3C2)cc1	-18%	7	1%	-4	-68%	-12%
CCOC(=O)CSc1nc(C)c(C(C)=O)cc1C#N	-1%	18*	?	100*	-13%	?
CCOC(=O)c1c(C)[nH]c(C)c1S(=O)(=O)N(C)CC(=O)NCc1cccc(Br)c1	-9%	1	12µM*	-7	-12%	?
N#Cc1ccccc1CN1C(=O)c2ccccc2S1(=O)=O	-2%	1	-22%	-9	11%	16%
CCCCOc1ccc(OCCNS(=O)(=O)N(C)C)cc1	-4%	20*	-15%	45	-15%	11%
CSc1ccc(C(=S)N2CCN(C(c3ccccc3)c3ccccc3)CC2)cc1	8%	1	5.2µM*	13	19%	nt
O=C(CCNC(=O)c1ccc(Br)cc1)NCc1cccnc1	0%	nt	10%	nt	nt	4%
COc1cccc(NC(=O)[C@@H]2CCCN2C(=O)[C@@H]2Cc3ccccc3CN2C(=O)OC(C)(C)C)c1	-1%	20*	?	52	5%	?
Cc1cccc(N(CC(=O)O)CC(=O)O)c1	?	2	13µM*	-7	-2%	-13%
